Compound activity deposited in PubChem by The Scripps Research Institute Molecular Screening Center.
This excerpt belongs to a sample that is enriched for hits.
TbREL1 inh = TbREL1 inhibition, primary screen; P86926; TbREL1 RNA ligation, FRET fluorescence; inhibition, % at 9.66 µM; 0.49% of 89,000 active; AID 1117264;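 active = inhibition above the mean inhibition across all screened compounds plus 3 SD, cut at about 11% in these data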;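 also: 0% = plate median of test wells and 100% = NSC42067 control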
Target sequence (P86926 whole entry, looked up): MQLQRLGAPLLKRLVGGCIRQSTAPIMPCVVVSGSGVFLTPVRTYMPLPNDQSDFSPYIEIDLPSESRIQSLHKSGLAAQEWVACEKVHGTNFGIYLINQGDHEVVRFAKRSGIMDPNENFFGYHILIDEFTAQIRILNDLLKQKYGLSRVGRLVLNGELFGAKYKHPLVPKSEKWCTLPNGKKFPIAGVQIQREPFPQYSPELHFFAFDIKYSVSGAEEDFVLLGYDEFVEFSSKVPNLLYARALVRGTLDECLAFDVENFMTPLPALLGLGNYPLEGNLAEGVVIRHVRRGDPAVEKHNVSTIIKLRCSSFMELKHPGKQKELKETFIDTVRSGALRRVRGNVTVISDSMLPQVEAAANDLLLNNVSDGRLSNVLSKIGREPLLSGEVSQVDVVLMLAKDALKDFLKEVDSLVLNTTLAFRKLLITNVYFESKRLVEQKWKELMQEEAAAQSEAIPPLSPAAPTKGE
TbREL1 confirm = TbREL1 inhibition, confirmation. shares compounds with TbREL1 inh. TbREL1 RNA ligation, FRET fluorescence. inhibition, % at 9.66 µM. 37% of 390 active. AID 1117282;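 active = mean inhibition across replicates above a set limit taken from the earlier primary screen, cut at about 11% in these data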;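 also: 0% = REL1 with substrate and DMSO and 100% = REL1 plus control inhibitor NSC42067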
* hit, by the source's call.

SMILES | TbREL1 inh | others
CCCOc1ccc(C2C(=O)N(C3CCCCC3)CC(=O)N2CCCOCC)cc1OC (configuration not stated) | -3.5
O=C(NCc1ccccc1)C1=C[C@H](c2ccc(C(F)(F)F)cc2)C[C@H](OCCCCO)O1 | -2.2
Cc1ccc(S(=O)(=O)N2c3ccccc3C[C@H]2CC=C(c2ccccc2)c2ccccc2)cc1 | -2.0
O=S(=O)(c1cccs1)N1CCN(c2ccc(F)cc2)CC1 | -0.1
O=C(O)c1cnn2c(C(F)(F)F)cc(-c3ccco3)nc12 | 5.7
COc1ccc(S(=O)(=O)N2CCC(C(=O)NC(C)CCc3ccccc3)CC2)cc1 (configuration not stated) | -1.3
O=C(Nc1nc2c(s1)CCc1ccccc1-2)c1ccco1 | -0.4
COC[C@@H]1CCCN1c1cccc2c1S(=O)(=O)N1CC[C@@H](C1)O2 | 3.8
O=C(CCC(=O)N1CCOCC1)NCc1cccc(C(F)(F)F)c1 | 1.5
CCCNC(=O)C/C(C)=N/NC(=O)C(=O)Nc1ccccn1 | 2.5
COC(=O)C1=C(C)N(Cc2ccc(Cl)cc2)C(=S)NC1c1ccccc1 (configuration not stated) | 1.2
COc1ccc(Cl)cc1N(CC(=O)N1CCCC1)S(=O)(=O)c1ccc(C)cc1 | 12.5* | TbREL1 confirm=3.7
COc1ccccc1C(CC(=O)c1ccccc1)C(=O)c1ccccc1 (configuration not stated) | 11.1* | TbREL1 confirm=-1.1
COC(=O)c1cccc(-c2ccc(C(c3c(C)[nH][nH]c3=O)c3c(C)[nH][nH]c3=O)o2)c1 | 14.5* | TbREL1 confirm=8.6
COc1ccccc1CC(=O)NCCc1ccccc1 | -1.5
COc1cccc(/C=N/NC(=O)CNC(=O)CCc2ccccc2)c1O | 1.1
COc1cc2c(cc1OC)-c1cc(NCc3ccccn3)nc(=O)n1CC2 | 21.3* | TbREL1 confirm=22.5*
CC(C)c1ccc(NC(=O)Nc2nc(C(N)CCc3ccccc3)cs2)cc1 (configuration not stated) | 7.4
O=C(Nc1ccncc1)c1cc(-c2ccc(Cl)cc2)nc2ccccc12 | 5.1
COc1ccccc1Oc1ccc2c(c1)C(=O)N(c1ccc(Br)c3cccnc13)C2=O | 2.5
CC(=O)N(C)c1ccc(NC(=O)/C=C/c2ccccc2Cl)cc1 | -3.3
CCC(C)NS(=O)(=O)c1ccc(F)c(C(=O)Nc2c(F)cc(F)cc2Br)c1 (configuration not stated) | 19.0* | TbREL1 confirm=1.8
CC(C)[C@H](NC(=O)OC(C)(C)C)c1cc(C(=O)N(C)CCN(C)C)c(N)s1 | -5.5
CCCOc1ccc(CNC(=O)Cn2ncc3ccccc32)cc1 | -2.9
N#CC1(NC(=O)COc2ccccc2[N+](=O)[O-])CCCCC1 | -5.1
SMILES | TbREL1 inh | others
COC(=O)C1=C(C)N(Cc2ccc(Cl)cc2)C(=S)NC1c1cccc(OC)c1 (configuration not stated) | -7.2
COc1ccc(Cl)cc1S(=O)(=O)N1CCCC(C(=O)NCc2ccccn2)C1 (configuration not stated) | -2.4
O=C(/C=C\c1ccccc1[N+](=O)[O-])Nc1ccccc1 | 12.1* | TbREL1 confirm=6.8
Cc1cc(NC(=O)C(C)SCC(=O)OCC(=O)N(Cc2ccccc2)C(C)(C)C)no1 (configuration not stated) | -0.5
COc1ccc2nc(C)cc(NCc3cccc(C(F)(F)F)c3)c2c1 | 12.6* | TbREL1 confirm=15.5*
O=S1(=O)N[C@H](Cc2ccccc2)COc2cc(N3CCSCC3)ccc21 | -0.4
Nc1ccc(-n2nc(C(F)(F)F)cc2C(F)(F)F)cc1 | 1.5
COC(=O)C1=C(C)N(CCCC(=O)O)C(=O)NC1c1ccc2c(c1)OCO2 (configuration not stated) | 1.7
CC(C)(C)C(=O)NC1CC2CCCC(C1)N2C(=O)Nc1ccccc1Cl (configuration not stated) | 0.2
Cc1cnc(C)c(Nc2nc(C(N)Cc3ccc(Cl)cc3)cs2)n1 (configuration not stated) | 11.3* | TbREL1 confirm=10.2
C#CCOCCOCCOCCNc1nc(N2CCN(C(=O)[C@H]([C@@H](C)CC)n3cc([C@@H](N)CO)nn3)CC2)nc(N2CCN(C(=O)[C@H](CCCCN)n3cc([C@@H](N)CO)nn3)CC2)n1 | 4.6
C=C1CCN(Cc2ccccc2)S(=O)(=O)c2ccccc21 | 4.7
O=C(c1ccccc1-c1nc(-c2ccccc2)no1)N1CCOCC1 | -0.8
CCCC1S/C(=N/N=C/c2ccco2)NC1=O (configuration not stated) | 1.9
CC1CCN(C2CCN(S(=O)(=O)c3ccc(C(F)(F)F)cc3)CC2)CC1 | 24.4* | TbREL1 confirm=0.5
COc1ccc(CNC(=O)CSc2nnc3nc(C)cc(C)n23)cc1OC | 4.1
COc1ccc(CN(Cc2cccn2C)S(=O)(=O)c2ccccc2)cc1 | -1.7
CCC(CC)C(=O)N(C)c1c(C)nc2c(OCCOc3ccccc3)cccn12 | -1.4
O=C(Cc1csc(N2CCOCC2)n1)N/N=C/c1ccc(O)c(O)c1O | 12.1* | TbREL1 confirm=35.4*
CN(C)C(=O)N1CCN(C(=O)[C@H]2O[C@@H](n3ccc(N)nc3=O)[C@H](O)[C@@H]2O)CC1 | 0.0
CC1CCCC(NC(=O)COC(=O)/C=C/c2ccc([N+](=O)[O-])cc2)C1C (configuration not stated) | 6.2
CCOc1ccc(N(C(=O)CNC(=O)c2ccco2)C(C(=O)NC2CCCC2)c2ccco2)cc1 (configuration not stated) | -1.6
COc1ccc(OCC(O)Cn2c(=N)n(Cc3ccccc3)c3ccccc32)cc1 (configuration not stated) | 9.9
O=C(Cn1c(=O)oc2ccccc21)c1ccccc1 | 2.2
C/C(=N\N1CCN(Cc2ccc(Cl)cc2)CC1)c1ccc([N+](=O)[O-])cc1 | 0.6
SMILES | TbREL1 inh | others
Cn1c(=O)n(C)c2cc([N+](=O)[O-])c(N3CCN(C(=O)C(C)(C)C)CC3)cc21 | 0.3
Cc1ccc2c(n1)sc1c(-c3ccc(Br)cc3)c(C#N)c(N)nc12 | -1.3
O=C(Nc1cccs1)Nc1c(F)cc(F)cc1Br | -0.3
Cc1ccc(NC(=O)Nc2ncnc3nc[nH]c23)cc1 | -0.1
O=C1NC(=O)C2(CCCCCC2)N1 | 1.4
CC(NC(=O)c1ccccc1Cl)c1ccc(-n2ccnc2)cc1 (configuration not stated) | -0.3
O=C(C[n+]1cc(-c2ccccc2)n2c1CCC2)c1cccs1 | -0.1
c1ccc(CCNCCOc2ccccc2)cc1 | 6.8
COc1ccc(CC(N)c2csc(Nc3ccc(C(C)=O)cc3)n2)cc1 (configuration not stated) | 3.0
O=S1(=O)CCN2N=C(C3CC3)SC2=N1 | 2.1
O=C(O)c1nccnc1C(=O)Nc1ccc(S(=O)(=O)N2CCOCC2)cc1 | 3.8
COC(=O)C1=C(C)N(Cc2ccc(F)cc2)C(=S)NC1c1ccccc1 (configuration not stated) | -8.3
CCCCNC(=O)O[C@H]1CC[C@@]23CCCN2C(=O)CCC[C@H]3C1 | 13.5* | TbREL1 confirm=-3.4
COc1ccc(C(=O)OCC(=O)NC23CC4CC(CC(C4)C2)C3)c(OC)c1OC | 3.6
CC(=O)N1CCc2cc(S(=O)(=O)NC3CCN(C(=O)C(C)(C)C)CC3)ccc21 | 1.0
